Spn PMK inh: blocks S. pneumoniae phosphomevalonate kinase | purified PMK, PK/LDH-coupled NADH absorbance 340 nm | inhibition, % at 10 µM | 65,000 compounds, 0.49% hits;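 active means top-ranked compounds by inhibition in the single 10 µM screen, taking a fixed number of the strongest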;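 further: 0% = full reaction with DMSO carrier and 100% = background rate without enzyme reaction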
Spn DPM-DC inh: S. pneumoniae DPM-DC inhibition; 65,000 compounds, 0.49% hits; purified DPM-DC, PK/LDH coupled NADH fluorescence; AID 556; calls only at 10 µM;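 active means the 320 compounds with the highest percent inhibition in the single-dose primary screen, excluding strongly autofluorescent ones, cut at about 32% in these data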;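 further: kinetic rate of NADH fluorescence loss reporting ADP formed by the decarboxylase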
Fluor 339 460: intrinsic fluorescence of library compounds, ex339/em460 – biochemical, MLSMR library, data from DPM-DC assay, artefact control, profiling panel; compound autofluorescence, ex339/em460 nm, NADH buffer; active compounds read high; 1 = no-compound wells, NADH background; 65,000 compounds, 5.5% hits; fluorescence fold increase at 10 µM;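 active means at 10 µM, mean starting fluorescence two-fold or more over control wells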;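 further: signal is the first read of a kinetic run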
A340 absorber: compounds absorbing at 340 nm; compound absorbance at 340 nm, fold over control; fold change at 10 µM; 65,000 tested, under 10 active;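 active means at 10 µM dose, initial 340 nm absorbance at least 2 fold that of control wells; inactive means change under 2 fold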;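 further: initial absorbance extrapolated from kinetic A340 decline of NADH oxidation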
NADH enzymes: inhibitors of enzymes used to reach an NAD/NADH endpoint | AID 774 | coupled PK/LDH NADH assays, four targets | 65,000 compounds, 0.02% hits | IC50, µM (highest dose often 10 µM), inactives show at the top dose inhibition;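 active means single-dose screening hits from any of four coupled enzyme assays that gave an IC50 when retested across doses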;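 further: the DPM-DC format reads NADH fluorescence rather than 340 nm absorbance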
MK inhibit: inhibitors of Streptococcus pneumoniae mevalonate kinase | purified MK, PK/LDH-coupled NADH absorbance 340 nm | inhibition, % at 10 µM | 65,000 compounds, 0.48% hits;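 active means ranked among the strongest by inhibition in the single 10 µM screen, a fixed top-ranked set picked for dose follow-up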
Starred values were filed as active, the others as inactive. Rows were chosen to be rich in hits. Some 6.3% of all compounds tested hit in one or more screens of this group.

Screening Cc1cc(OC(=O)CNC(=O)OC(C)(C)C)c2c(C)cc(=O)oc2c1 returned Spn PMK inh 11, Spn DPM-DC inh inactive, Fluor 339 460 0.96, A340 absorber 1, NADH enzymes 15% and MK inhibit 12.
Screening Nn1c(Nc2ccccc2)nc2ccccc2c1=O returned Spn PMK inh 5, Spn DPM-DC inh inactive, Fluor 339 460 1.1, A340 absorber 1, NADH enzymes 3% and MK inhibit 4.
For COC(=O)c1ccc(NC(=O)Cn2nnc3ccccc32)cc1 the results were Spn PMK inh 10, Spn DPM-DC inh inactive, Fluor 339 460 1, A340 absorber 1.1, NADH enzymes 3% and MK inhibit 8.
For CN(C)CCCNc1oc(-c2ccc(Cl)cc2)nc1C#N the results were Spn PMK inh 6, Fluor 339 460 4.8*, A340 absorber 1, NADH enzymes 7% and MK inhibit 7.
`COC(=O)c1ccc(C(=O)OC)c(N)c1` gave Spn PMK inh 0, Fluor 339 460 4*, A340 absorber 1, NADH enzymes 3% and MK inhibit 6.
N#Cc1nc(-c2ccccc2)oc1NCCN1CCCCC1 was read as Spn PMK inh 9, Fluor 339 460 3.8*, A340 absorber 1.1, NADH enzymes 12% and MK inhibit 14.
For O=c1c2ccccc2nnn1CSc1nnc2sc3ccccc3n12 the results were Spn PMK inh 12, Spn DPM-DC inh inactive, Fluor 339 460 1, A340 absorber 0.98, NADH enzymes 4% and MK inhibit 2.
`Cc1ccc2cc(C#N)c(NCCNC(=O)C3CCC3)nc2c1C` gave Spn PMK inh 14, Spn DPM-DC inh inactive, Fluor 339 460 3.1*, A340 absorber 1.1, NADH enzymes 12% and MK inhibit 1.
`CC1CC(C)CN(c2oc(-c3ccco3)nc2C#N)C1` (stereo not drawn) gave Spn PMK inh 9, Fluor 339 460 2.2*, A340 absorber 1.1, NADH enzymes 16% and MK inhibit 22.
For Cc1nc2ccccc2n1-c1nc(-c2ccco2)cc(C(F)(F)F)n1 the results were Spn PMK inh 13, Spn DPM-DC inh inactive, Fluor 339 460 1.8, A340 absorber 1.1, NADH enzymes 5% and MK inhibit 3.
Screening CC(=O)C1=C(O)C(=O)N(Cc2ccco2)C1c1ccc(F)cc1 (stereo not drawn) returned Spn PMK inh 3, Spn DPM-DC inh inactive, Fluor 339 460 1, A340 absorber 1, NADH enzymes 5% and MK inhibit 11.
For CC(C)c1cc(=O)oc2c3c4c(cc12)CCCN4CCC3 the results were Spn PMK inh 4, Fluor 339 460 2.1*, A340 absorber 1.1, NADH enzymes 5% and MK inhibit 6.
For Cc1ccc(NC(=O)c2oc3ccccc3c2NC(=O)c2ccc3c(c2)OCO3)cc1 the results were Spn PMK inh 3, Spn DPM-DC inh inactive, Fluor 339 460 2*, A340 absorber 1.1, NADH enzymes 1% and MK inhibit 0.
For Cc1ccc(-c2noc(-c3cccs3)n2)cc1 the results were Spn PMK inh 0, Spn DPM-DC inh inactive, Fluor 339 460 1.1, A340 absorber 1.1, NADH enzymes 1% and MK inhibit 4.
For NC(=O)C1CC(=O)N(Cc2ccc3c(c2)OCO3)C(=Nc2ccccc2)S1 (stereo not drawn) the results were Spn PMK inh 18, Spn DPM-DC inh inactive, Fluor 339 460 1.1, A340 absorber 1.1, NADH enzymes 6% and MK inhibit 0.
For Cc1ccc2cc(-c3noc(C4CCCCC4)n3)c(=O)[nH]c2c1 the results were Spn PMK inh 0, Fluor 339 460 2.2*, A340 absorber 1.1, NADH enzymes 0% and MK inhibit 0.
Screening CCCS(=O)(=O)n1nc(-c2ccc(OC)cc2OC)cc1N returned Spn PMK inh 1, Spn DPM-DC inh inactive, Fluor 339 460 1.1, A340 absorber 1.1, NADH enzymes 2% and MK inhibit 4.
Screening N=c1c(C(=O)NCc2ccc(F)cc2)cc2c(=O)n3ccccc3nc2n1CC1CCCO1 (stereo not drawn) returned Spn PMK inh 9, Fluor 339 460 3.9*, A340 absorber 1, NADH enzymes 7% and MK inhibit 5.
Screening CCn1nnnc1-c1ccc(OC)c(S(=O)(=O)NCCc2ccccc2)c1 returned Spn PMK inh 7, Spn DPM-DC inh inactive, Fluor 339 460 1.1, A340 absorber 1.1, NADH enzymes 3% and MK inhibit 3.
Screening O=C(O)C1CSC(CCc2ccccc2)N1 (stereo not drawn) returned Spn PMK inh 6, Spn DPM-DC inh inactive, Fluor 339 460 1.1, A340 absorber 1, NADH enzymes 3% and MK inhibit 2.
C/C=C(\CS(=O)(=O)c1ccccc1)S(=O)(=O)c1ccccc1 was read as Spn PMK inh 8, Spn DPM-DC inh inactive, Fluor 339 460 1, A340 absorber 0.99, NADH enzymes 3% and MK inhibit 4.
CCOC(=O)c1[nH]c2cc3c(cc2c1NC(=O)CN1CCCCC1C)OCO3 (stereo not drawn) was read as Spn PMK inh 6, Fluor 339 460 2.3*, A340 absorber 1.1, NADH enzymes 6% and MK inhibit 6.
For Clc1ccc2[nH]c3c(NCC4CCCO4)ncnc3c2c1 (stereo not drawn) the results were Spn PMK inh 11, Spn DPM-DC inh inactive, Fluor 339 460 2.5*, A340 absorber 1.1, NADH enzymes 9% and MK inhibit 2.
O=c1c2ccccc2c(/C=N/n2cnnc2)c(O)n1-c1ccccc1F was read as Spn PMK inh 14, Spn DPM-DC inh inactive, Fluor 339 460 3*, A340 absorber 1, NADH enzymes 13% and MK inhibit 9.
CCOC(=O)C1CCN(c2c(N3CCN(Cc4ccccc4)CC3)c(=O)c2=O)CC1 was read as Spn PMK inh 6, Spn DPM-DC inh inactive, Fluor 339 460 1.1, A340 absorber 1.1, NADH enzymes 4% and MK inhibit 6.
For COc1ccc(NC(=O)C(C)Oc2ccc(/C(C)=N\O)cc2)cc1 (stereo not drawn) the results were Spn PMK inh 5, Spn DPM-DC inh inactive, Fluor 339 460 1, A340 absorber 0.98, NADH enzymes 2% and MK inhibit 2.
CN(C(=O)C1CCCO1)c1nnc(-c2ccccn2)s1 (stereo not drawn) was read as Spn PMK inh 0, Fluor 339 460 4.8*, A340 absorber 1.2, NADH enzymes 1% and MK inhibit 1.
CC(C)CCNC(=O)C(c1ccco1)N(Cc1ccccc1)C(=O)c1snc(C(N)=O)c1N (stereo not drawn) was read as Spn PMK inh 15, Spn DPM-DC inh inactive, Fluor 339 460 1.9, A340 absorber 1, NADH enzymes 15% and MK inhibit 13.

Bioassay records: PubChem BioAssay, SRMLSC
